Molecules are shown by their SMILES. Hit rate of the full screen: of about 330,000 compounds, about 4,600 (1.4%) were called active.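 Rule for the calls: active = inhibition of 40% or more at the single tested concentration; inactive = the rest.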 Shown is part of a subset that was picked to be rich in actives.

The nature of the experiment: wild-type TIM10 yeast growth inhibition – luminescence, uHTS, counter-screen for tim10-1 yeast inhibitor project, primary screen (AID 463195).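 Note: wild-type TIM10 isogenic control strain grown at permissive 25 °C; 0% = DMSO yeast wells and 100% = minimal medium wells without yeast.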 The note with it: S. cerevisiae TIM10 strain growth, BacTiter-Glo luminescence, 24 h; at 10 µM; stronger effect = higher value.
Broadly, the inhibition is the relative decrease from the control value, in per cent. With `CCOc1ccc(-n2c(SCC(=O)Nc3cc(C(=O)O)ccc3Cl)nc3ccccc3c2=O)cc1`, the inhibition is 22.7% (inactive).

As for `COc1cc(/C=N/NC(=O)c2cccnc2)ccc1OC(=O)c1cccc(Br)c1`, the inhibition is 14.7% (inactive).

As for `COc1cccc(OCc2cc(C(=O)N3CCN(C(=O)c4ccco4)CC3)no2)c1`, the inhibition is 97.6% (active).

Consider `Cc1cccc(C2=N/C(=C/c3cccs3)C(=O)O2)c1`, for which the inhibition was 41.4% (active).

Regarding `Cc1cc2cc(CNC(=O)c3cccs3)ccc2[nH]1`, the inhibition was -0.032% (inactive).

As to `CSc1ccccc1-c1nnc(-c2ccc(Cl)cc2)o1`, the inhibition was 8.43% (inactive).

As for `O=C(Nc1ccc(NC(=O)c2cccs2)cc1)c1ccc2ccccc2c1`, the inhibition is -15.3% (inactive).

Regarding `CN1CCN(S(=O)(=O)c2cccc(C(=O)Nc3sccc3C#N)c2)CC1`, the inhibition was -3.26% (inactive).

Turning to `CCCN(CC1COc2ccccc2O1)C(=S)Nc1ccc(C)cc1` (stereo not drawn), the inhibition is 30.5% (inactive).

As for `COC(=O)CNC(=O)c1cc(-c2ccncc2)nc2ccccc12`, the inhibition was -9.97% (inactive).

On to `O=C(Oc1ccc(F)cc1)N1CCOCC1`, for which the inhibition is 97.5% (active).

Regarding `Cc1cccc(-n2c(SCC(N)=O)nc3c(c2=O)C2(CCCCC2)Cc2ccccc2-3)c1`, the inhibition is 12.4% (inactive).

Consider `OC(CNCC1CCCO1)Cn1c2ccc(Br)cc2c2cc(Br)ccc21` (stereo not drawn), for which the inhibition is 62.5% (active).

Turning to `O=C(Nc1cccc(CCc2ccccn2)c1)c1ccc(Cl)cc1`, the inhibition is 1.78% (inactive).

Consider `CC(=O)c1cccc(NC(=S)N2CCN(S(C)(=O)=O)CC2)c1`, for which the inhibition was 13% (inactive).

As for `O=C(Cn1nc(CNc2ccc(Cl)cc2)[n+]2c1CCCCC2)c1ccc(Cl)cc1`, the inhibition is -4.18% (inactive).

For `Cc1ccc(N(C(=O)c2sc(C)nc2C)C(C(=O)NC(C)(C)C)c2ccncc2)cc1` (stereo not drawn), the inhibition was -2.14% (inactive).

Take `COc1ccc(C)cc1NC(=O)C(Sc1ccccc1)c1ccccc1` (stereo not drawn): the inhibition was 2.49% (inactive).

Turning to `Cn1c(=O)c2c(nc(NCCNC(=O)c3ccco3)n2Cc2ccccc2F)n(C)c1=O`, the inhibition is -1.93% (inactive).

With `O=C1Cc2cc(S(=O)(=O)Nc3cccc(F)c3)ccc2N1`, the inhibition was -1.95% (inactive).

For the molecule `CCCC1CCC(=NNC(=S)NCCc2ccccc2)CC1` (stereo not drawn), the inhibition is -23.1% (inactive).

With `COc1ccc(C(=O)COC(=O)c2ccc([N+](=O)[O-])s2)cc1OC`, the inhibition is 60.6% (active).

Regarding `O=C1C2N=NN(CC(=O)N3N=C(c4cccc5ccccc45)CC3c3ccccc3)C2C(=O)N1c1ccccc1` (stereo not drawn), the inhibition is 22.8% (inactive).

Turning to `Cc1ccc(N2C(=O)CC(Sc3ncn[nH]3)C2=O)cc1` (stereo not drawn), the inhibition is 26.4% (inactive).

For `CC(C)[C@@H](C(=O)O)N(Cc1cccc(CN([C@H](C(=O)O)C(C)C)S(C)(=O)=O)c1)S(C)(=O)=O`, the inhibition is 10.1% (inactive).

As to `O=C(CN1CCN(C(=O)C2CCCO2)CC1)Nc1c(Cl)cccc1Cl` (stereo not drawn), the inhibition is -3.56% (inactive).

For the molecule `CC(=O)Nc1ccc(/C=C/C(=O)c2ccccc2)cc1`, the inhibition is 26.1% (inactive).

For the molecule `Cc1cccc(C)c1NC(=O)CCCSc1nnc(-c2ccco2)n1-c1ccccc1`, the inhibition is 7.48% (inactive).

Take `COc1ccc(C2CC(=O)Oc3ccc(C(C)(C)C)cc32)cc1` (stereo not drawn): the inhibition was -0.738% (inactive).

On to `CSc1ccc(S(=O)(=O)NC2CCCCC2)cc1`, for which the inhibition is 5.32% (inactive).

For the molecule `CCCc1[nH]nc2c1C(c1ccc(Br)s1)C(C#N)=C(N)O2` (stereo not drawn), the inhibition is 66.7% (active).

As to `C[C@@H](NC(=O)OC(C)(C)C)c1nnc(S(=O)(=O)Cc2ccccc2)o1`, the inhibition was 40.3% (active).

As for `CCCS(=O)(=O)N1CCN=C1SCc1cccc(F)c1`, the inhibition was -11.5% (inactive).
